Bioassay records as filed in PubChem.
ALOX15B inhib: qHTS Assay for Inhibitors of 15-hLO-2 (15-human lipoxygenase 2) | Polyunsaturated fatty acid lipoxygenase ALOX15B (Homo sapiens), O15296 | 110,000 compounds, 0.56% hits | purified 15hLO-2, xylenol orange hydroperoxide absorbance | AID 881, 2007 | Potency, µM (titrated, usually from 57.1 µM), for the others: top-dose activity change, negative = inhibition, usual class: inhibitors; note: potency is the fitted concentration of half-maximal effect; % is set by controls: 0 for no effect and ±100 for the full control effect; nearly all actives have a fitted effect of over 60% in size
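Purified human 15hLO-2 (50 nM) preincubated 15 min with compound, then 45 uM arachidonic acid for 90 min at RT in 25 mM Hepes pH 7.5, 0.01% Triton X-100. Hydroperoxide detected by Fe-xylenol orange; 573/405 nm absorbance ratio.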
Tau fil binding: qHTS Assay for Tau Filament Binding. Microtubule-associated protein tau (Homo sapiens), P10636. AID 596, 2007. recombinant tau filaments, thioflavin S fluorescence, 15 h; filaments grown with octadecylsulfate alongside compound. Potency, µM (highest dose often 57.1 µM), for inactives: at the highest dose activity change, negative = inhibition. 71,000 compounds, 2% hits;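 note: potency is the fitted concentration of half-maximal effect; % is set by controls: 0 for no effect and ±100 for the full control effect; actives lower thioflavin S fluorescence by blocking filaments or displacing dye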
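His-tagged recombinant human tau (exons 2, 3, 10; 1 uM final) fibrillized with 30 uM sodium octadecylsulfate, 15 h at 37 C, in pH 7.4 HEPES buffer with 10 uM thioflavine S and 5 mM DTT. Reduced ThS fluorescence (450/510 nm) marks activity.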
UbGFP stabilizer: Ubiquitin-GFP Assay; Ubiquitin-GFP reporter cells, proteasome inhibition, GFP fluorescence; response scale: untreated = 0%, 10 µM MG-132 = 100%; Potency, µM (series often up to 45.9 µM), for inactives: at the top dose activation (GFP accumulation), actives largely listed as activators; 67,000 tested, under 10 active; AID 526, 2006; active = well fitted activation curve with a large enough effect, not every such curve was filed as active; inconclusive = small, poorly fitted or top-dose-only effect, or another doubt; inactive = no such curve, though single readings can be large or run the other way; note: potency is the fitted concentration of half-maximal effect
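U2OS Ub(G76V)-GFP reporter; O/N plating, 0.5% FBS; cpd 46 uM–2.9 nM, 4 h, 37 °C; GFP+ cell count, 488/515 nm; norm. to basal vs 10 uM MG-132; CRC fit.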
GFP derepression: qHTS Assay for Epigenetic Modulators. 68,000 compounds, 0.09% hits. Potency, µM (titrated, usually from 46.1 µM), without a hit: at the highest dose GFP derepression (activation). mouse C127i GFP locus derepression, cytometry, 30 h; note: % of control where 0% means no effect
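Murine C127i mammary cells carrying a silenced, stably integrated CMV-driven GFP reporter were treated with compound for 30 hours at 37 C. After PBS washes, GFP-positive cells were counted by laser-scanning microplate cytometry.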
15-hLO inh: qHTS Assay for Inhibitors of 15-hLO (15-human lipoxygenase); Polyunsaturated fatty acid lipoxygenase ALOX15 (Homo sapiens), P16050; purified 15hLO-1, xylenol orange hydroperoxide absorbance; Potency, µM (titrated, usually from 57.1 µM), without a hit: at the top dose activity change, negative = inhibition, most hits filed as inhibitors; 74,000 compounds, 1.4% hits; AID 887, 2007; note: potency is the fitted concentration of half-maximal effect; % is set by controls: 0 for no effect and ±100 for the full control effect; nearly all actives have a fitted effect of over 55% in size
Target sequence (P16050 whole entry, looked up): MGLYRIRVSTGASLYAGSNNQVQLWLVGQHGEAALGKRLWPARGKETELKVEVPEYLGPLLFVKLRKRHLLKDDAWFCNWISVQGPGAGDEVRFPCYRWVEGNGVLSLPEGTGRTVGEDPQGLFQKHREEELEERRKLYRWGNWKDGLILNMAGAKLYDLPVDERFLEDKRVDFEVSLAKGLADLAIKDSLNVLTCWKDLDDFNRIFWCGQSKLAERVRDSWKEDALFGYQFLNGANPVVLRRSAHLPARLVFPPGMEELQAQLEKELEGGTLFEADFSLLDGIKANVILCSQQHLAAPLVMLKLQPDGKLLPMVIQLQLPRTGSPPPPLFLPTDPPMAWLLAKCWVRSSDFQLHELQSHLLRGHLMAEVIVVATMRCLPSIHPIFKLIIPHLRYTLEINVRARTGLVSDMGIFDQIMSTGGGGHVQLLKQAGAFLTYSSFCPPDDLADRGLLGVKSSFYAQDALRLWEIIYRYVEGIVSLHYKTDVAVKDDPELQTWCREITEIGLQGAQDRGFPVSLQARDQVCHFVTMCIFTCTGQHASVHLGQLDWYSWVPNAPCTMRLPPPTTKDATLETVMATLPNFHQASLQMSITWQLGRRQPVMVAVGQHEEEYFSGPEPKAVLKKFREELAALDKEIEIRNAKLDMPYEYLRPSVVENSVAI
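Quantitative HTS in 25 mM Hepes pH 7.5 containing 0.01% Triton X-100: human 15hLO-1 at 40 nM, arachidonic acid at 50 uM, 6 min turnover. Product quantified via ferrous oxidation/xylenol orange, 573:405 nm absorbance ratio.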
HBB splice mod: qHTS Assay for Modulators of Hemoglobin Beta Chain Splicing. HBB splicing reporter cell assay, activation; EGFP reporter with mutant IVS2-654 intron; response scale: normalised to 500 nM splice-correcting PNA. Potency, µM (highest dose often 46.1 µM), inactives show top-dose activation, most hits filed as activators. 65,000 compounds, 0.06% hits. AID 925, 2007; note: potency is the fitted concentration of half-maximal effect; 0% is about no effect
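HeLa cells stably expressing EGFP interrupted by mutant beta-globin intron 2 (IVS2-654), 500/well in 2% FCS. Treated with compound for 2 days at 37C. Splicing correction scored as total well GFP intensity (488 nm excitation, 500-520 nm emission); 500 nM antisense PNA served as control.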
Active calls of the source: *; i = inactive; ? = inconclusive; . = no result given; ! = a repeat was not active; [ ] = dose if it differs, or a comment. Most compounds without a hit are left out; they make up all but 2.3% or so of the library. Unless noted, calls come from the whole dose curve; as a rule, active = well fitted curve in the direction sought with a large enough effect; inconclusive = small, poorly fitted or top-dose-only effect, or another doubt; inactive = no such curve, though single readings can be large; an effect the other way counts as inactive or inconclusive.

SMILES	ALOX15B inhib	Tau fil binding	UbGFP stabilizer	GFP derepression	15-hLO inh	HBB splice mod
CCCCCCCCCCCCCCCCOC[C@@H](COCC(F)(F)F)OP(=O)(O)OCO	.	2%	-8%	0%	.	1%
COc1ccccc1C(=O)Nc1ccc(N2CCN(S(C)(=O)=O)CC2)cc1	-1%	0%	-3%	4%	0%	.
COc1ccc(Nc2nc(NC(C)(C)C)nc(N3CCCC3)n2)c(OC)c1	21%	.	.	.	.	.
COc1ccccc1CNc1nc2ccccc2n1CCN1CCCCC1	68%	7%	0%	0%	-3%	0%
COCCCn1c(-c2ccco2)nc2ccccc2c1=O	-8%	6%	-17%	10%	2%	-7%
O=C(Nc1ccc(Br)cc1)c1ccco1	-3%	.	.	.	.	.
CCc1nc2oc3ccccc3c(=O)c2c(=O)n1CCOC	-1%	-15%	3%	0%	3%	1%
COc1ccc(CN[C@H](C)C(=O)O)cc1	-10%[11.4 µM]	-5%[11.4 µM]	1%[9.17 µM]	-2%[9.22 µM]	4%[11.4 µM]	2%[9.22 µM]
O=c1[nH]c(=O)n([C@H]2C[C@H](O)[C@H](CO)O2)cc1/C=C\Br	2%	4%	-2%	-3%	6%	5%
CN(C)CCC(=O)[C@@]1(O)CC[C@H]2[C@H]3CC=C4C[C@@H](O)CC[C@]4(C)[C@H]3CC[C@]21C	-8%[11.4 µM]	-1%[11.4 µM]	0%[9.17 µM]	?	13%[11.4 µM]	3%[9.22 µM]
CCCCCCCC/C=C\CCCCCCCC(=O)NCCc1ccc(O)c(O)c1	?	-9%	0%	1%	4µM*	0%
CCCCNc1cc(NC(C)=O)cc2cc(OC)c(OC)cc12	-15%	25µM*	3%	0%	-9%	-1%
Brc1ccc(-c2nn3c(-c4ccco4)nnc3s2)o1	-11%	-8%	0%	3%	20µM*	0%
CC(C)[C@@H]1NC(=O)[C@H](CCCCN)NC(=O)[C@H](Cc2c[nH]c3ccccc23)NC(=O)[C@H](Cc2ccc(O)cc2)NC(=O)[C@H](C)N(C)C(=O)[C@H](Cc2ccccc2)NC1=O	14%	-7%	2%	-2%	-8%	2%
O=[N+]([O-])c1cccc2c(Br)[nH]nc12	-1%	40µM*!	-1%	1%	13µM*	0%
COc1ccc(C(=O)N2CCC[C@@]3(CCN(c4cccc(-c5ccccc5)c4)C3)C2)cc1	?	4%	-7%	2%[9.22 µM]	25µM*	5%
NC(=O)CNCCC(c1ccccc1)c1ccccc1	42%	-6%	0%	1%	20µM*!	-1%
Cc1cc(C)cc(OCC(=O)Nc2ccc(N3CCCC3)cc2)c1	19%	.	.	.	-27%	.
COc1ccc(-c2nc3cnc(N4CCN(C)CC4)nc3n(CCc3ccccc3)c2=O)cc1	-6%	i	?	2%[9.22 µM]	-4%	?
O=c1cc(-c2ccccc2Cl)oc2c(NS(=O)(=O)c3cc(Cl)cc(Cl)c3O)ccc(O)c12	16µM*	.	.	.	.	.
CCN1CCN(c2nc(SC)nc3sc4c(c23)CC(C)(C)OC4)CC1	34%	-1%	4%	0%	-12%	-1%
O=C(O)Cn1c(=O)oc2cc(S(=O)(=O)N3CCOCC3)ccc21	.	-2%	21%	.	-4%	1%
Cc1noc(C)c1-c1cc(NC2CCNCC2)ncn1	-5%	-6%	-3%	-1%[9.22 µM]	16µM*	0%
Cc1ccc2[nH]c(=O)c(C(c3nnnn3CC3CCCO3)N3CCc4ccccc4C3)cc2c1 (centres undefined)	-21%	2%	1%	3%	-3%	0%[57.5 µM]
Cc1ccc(C(=O)c2cc3c(cc2N)OCCO3)cc1	-4%	13µM*	3%	3%	-13%	0%
SMILES	ALOX15B inhib	Tau fil binding	UbGFP stabilizer	GFP derepression	15-hLO inh	HBB splice mod
COC(=O)c1ccccc1NC(=O)c1ccc2c(c1)C(=O)N(Cc1ccco1)C2=O	.	61%	-4%	4%	-1%	0%
COc1cc(/C=N/NC(=O)c2cc(-c3ccccc3)n[nH]2)cc(OC)c1OC	.	.	.	.	-7%	.
CCC(=O)N1CCN(c2ccc(NC(=O)COc3ccccc3Cl)cc2)CC1	4%	.	.	.	.	.
C=CCc1cccc(C2C(C)CCC3C(=O)N4C(Cc5c([nH]c6ccccc56)C4c4cc(OC)c(OC)c(OC)c4)C(=O)N32)c1 (centres undefined)	.	.	.	.	1%[11.4 µM]	4%[9.22 µM]
CCc1cc(C(C)=O)c(O)cc1OCCCCCC(C)(C)c1nn[nH]n1	4%	.	.	.	20µM*	-1%
CN1/C(=C/C(=O)c2nc(S(C)(=O)=O)ncc2Cl)C(C)(C)c2ccccc21	?	10µM*	1%	?	-15%	4%
COC(=O)c1ccc(CC(=O)c2c(C)cc(O)cc2O)o1	4%	-12%	-2%	0%	25µM*	-3%[57.5 µM]
Cc1occc1-c1nnc(SCC(=O)N2CCOCC2)o1	-6%[11.4 µM]	20%	10%	-1%	2%	3%
O=S1(=O)N[C@H]2CC[C@@H]3NS(=O)(=O)N[C@H]4CC[C@H](N1)N4S(=O)(=O)N23	-4%[11.4 µM]	3.2µM*	-9%[9.17 µM]	0%[9.22 µM]	2%[11.4 µM]	5%[9.22 µM]
C=CC1=C(C)C2=NC1=CC1=NC(=CC3=NC(=CC4=NC(=C2)C(C)=C4CCC(=O)O)C(CCC(=O)O)=C3C)C(C=C)=C1C.[Zn]	13µM*	0.79µM*	-3%	0%	10µM*	.
COc1ccccc1/C=c1\sc2nc(-c3cccs3)nn2c1=O	.	-23%	-7%	0%	-1%	-1%
